# From PubChem BioAssay
# Most compounds without a hit are left out; they make up all but 3.2% or so of the library.
# CHT allo act – human CHT allosteric activation. Q9GZV3. CHT-expressing cells, membrane potential dye, choline EC20; hits give high values; LV-AA mutant CHT in HEK293 cells. B-score at 10 µM. hit rate 0.49% among 310,000;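 active = initial fluorescence not abnormally high and integrated response B-score, plate-corrected, over 3 SD above library mean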
# TMEM16A act – activators or potentiators of mouse TMEM16A chloride channel. B-score at 10 µM. HEK293 TMEM16A/YFP-H148Q/I152L, iodide quench fluorescence; hits give low values. hit rate 0.3% among 340,000;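 active = fluorescence-ratio B-score plate-corrected deviation score at least 3 library SD below zero, with starting fluorescence score within 5 deviations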;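 note: channel opened by trigger with iodide after compound preincubation; score built on the fluorescence ratio of max minus min over baseline; more negative score means more quench and so TMEM16A activation or potentiation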
# Target sequence (Q8BHY3 whole entry, looked up): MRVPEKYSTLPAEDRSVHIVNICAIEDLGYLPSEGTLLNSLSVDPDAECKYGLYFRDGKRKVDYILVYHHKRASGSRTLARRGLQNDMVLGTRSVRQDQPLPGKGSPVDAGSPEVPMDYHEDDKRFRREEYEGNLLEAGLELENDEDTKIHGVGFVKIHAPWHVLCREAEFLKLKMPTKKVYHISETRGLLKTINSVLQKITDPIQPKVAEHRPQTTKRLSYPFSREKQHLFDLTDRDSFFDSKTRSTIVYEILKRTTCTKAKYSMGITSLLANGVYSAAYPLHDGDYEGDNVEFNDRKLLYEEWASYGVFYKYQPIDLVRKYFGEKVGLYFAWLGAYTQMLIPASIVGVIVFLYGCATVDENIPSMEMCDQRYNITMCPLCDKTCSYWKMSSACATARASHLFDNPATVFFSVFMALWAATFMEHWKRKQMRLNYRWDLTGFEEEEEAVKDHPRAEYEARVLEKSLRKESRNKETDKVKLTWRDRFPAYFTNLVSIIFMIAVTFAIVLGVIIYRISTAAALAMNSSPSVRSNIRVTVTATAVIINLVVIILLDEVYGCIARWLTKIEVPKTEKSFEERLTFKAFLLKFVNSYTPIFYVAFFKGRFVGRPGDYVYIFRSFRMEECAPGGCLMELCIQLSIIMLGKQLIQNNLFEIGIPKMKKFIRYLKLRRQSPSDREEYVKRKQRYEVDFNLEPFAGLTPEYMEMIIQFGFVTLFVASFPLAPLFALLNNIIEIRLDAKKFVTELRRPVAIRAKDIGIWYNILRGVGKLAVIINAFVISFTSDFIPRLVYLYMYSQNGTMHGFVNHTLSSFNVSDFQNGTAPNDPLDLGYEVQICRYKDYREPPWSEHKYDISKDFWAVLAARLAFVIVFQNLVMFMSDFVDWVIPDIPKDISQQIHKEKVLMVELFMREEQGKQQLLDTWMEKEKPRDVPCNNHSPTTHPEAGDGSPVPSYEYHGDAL
# Kir21 block – Kir2.1 (mouse) channel inhibition; P35561; HEK293-Kir2.1, FluxOR thallium flux fluorescence; hits give low values; B-score at 10 µM; hit rate 0.85% among 310,000; AID 1672;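 active = fluorescence ratio B-score at or below minus 3 SD of library scores, with starting-brightness B-score within 2 SD, cut at about -4.2 in these data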;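 note: channel flux triggered by added potassium and thallium sulfate stimulus; B-score of peak minus minimum fluorescence over baseline after thallium stimulus; more negative B-score means stronger Kir2.1 block with less thallium influx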
# ANO1 block – mouse TMEM16A channel inhibition, primary screen; Q8BHY3; HEK293 TMEM16A/YFP iodide influx fluorescence, ionomycin; normalized B-score (activity score, 25-100; higher = stronger inhibition) at 10 µM; hit rate 1.2% among 310,000;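 active = ratio plate-corrected score three or more library SD toward inhibition, starting fluorescence score within five deviations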;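 note: score derived from kinetic fluorescence span divided by baseline fluorescence per well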
# CHT inh – inhibits the human high affinity choline transporter. B-score at 10 µM. CHT-expressing cells, membrane potential dye, choline response; hits give low values. hit rate 0.86% among 310,000. Q9GZV3. AID 488975;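 active = B-score over 3 SD under the library average, and starting fluorescence ratio not unusually high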;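 note: choline stimulus applied at its EC90 after an EC20 pre-addition; B-score computed on integrated fluorescence ratio after choline addition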
# Rce1 inh – blocks yeast Ras-converting enzyme; calls only; Q03530; yeast membranes, quenched prenylated peptide cleavage fluorescence; hit rate 0.27% among 290,000;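 active = fall in fluorescence gain of 50% or more versus controls, with final raw signal at or below 3038400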;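 note: plate controls were neutral control wells for no effect and wells lacking membranes for full effect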
# CHT activ conf – human CHT activation, confirmatory screen; CHT-expressing cells, membrane potential dye fluorescence (FDSS); % of choline EC20–EC90 response window; HEK293 expressing CHT LV-AA mutant; choline added at its EC20; hit rate 91% among 2,500; activation, % at 10 µM; shares compounds with CHT allo act;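 active = primary screen active, with duplicate mean activation above negative control mean plus 3 SD, cut at about 11% in these data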
# HEK293 MP dye – CHT activator counter-screen hit in parental HEK293 cells. shares compounds with CHT allo act. membrane potential dye fluorescence (FDSS); measured after EC20 choline addition. ratio readout change at 10 µM, hits read low. hit rate 62% among 2,500;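 active = duplicate-averaged ratio beyond 3 SD from buffer wells, up or down, though filed actives are nearly all decreases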
# An asterisk follows results filed as active; i = inactive; . = not tested or not shown.
SMILES,CHT allo act,TMEM16A act,Kir21 block,ANO1 block,CHT inh,Rce1 inh,CHT activ conf,HEK293 MP dye
Cc1nc2ccccn2c1C(=O)N/N=C/c1cc(C)n(-c2ccc(Br)cc2)c1C,i,i,-1.5,i,i,i,18*,i
Cc1ccc(O)c(C(=O)c2cc(C#N)c(=O)n(C(C)c3ccccc3)c2)c1 (configuration not stated),i,i,-1.6,i,i,i,.,.
CC1CCCCN1Cc1c(C#N)c2ccccc2n1C (configuration not stated),i,i,-0.64,i,i,i,.,.
O=C1C=C(O)CC(c2ccc(Cl)c(Cl)c2)C1 (configuration not stated),i,i,0.27,i,i,i,.,.
COc1ccccc1C(=O)N1C(CC(=O)Nc2cc(Cl)ccc2C)C(=O)NC2CCCCC21 (configuration not stated),i,i,0.49,i,i,i,24*,i
COc1ccc(C(=O)C[n+]2cc(Br)cc3ccccc32)cc1[N+](=O)[O-],i,i,-0.06,i,i,i,31*,-38*
CCn1c(=O)c2sccc2n(Cc2cc(C(=O)OC)ccc2OC)c1=O,i,i,1.1,i,i,i,36*,i
C=CCN1C(c2ccc(Br)cc2)=CS/C1=C(\C#N)c1nnc(N2CCOCC2)n1-c1ccccc1,.,i,.,.,.,.,.,.
CCCn1c(C)cc(=O)c2cc(NC(=O)c3cnccn3)ccc21,i,i,0.24,i,i,i,41*,-80*
COc1ccccc1OCC(O)Cn1c(=N)n(Cc2ccccc2)c2ccccc21 (configuration not stated),9.6*,i,-4.6*,i,i,i,28*,i
O=C(CSc1ccc2nnc(-c3ccccn3)n2n1)N1CCOCC1,i,i,0.16,i,i,i,42*,-36*
N#Cc1c(NCCN)nc(-c2ccco2)c2c1CCCC2,i,i,-1.5,i,i,i,39*,-73*
CCC(C)(C)n1nnnc1C(c1cccnc1)N1CCN(c2cccc(C(F)(F)F)c2)CC1 (configuration not stated),i,i,-0.78,i,i,i,12*,i
CN1CCC(N(CCc2ccccc2)C(=O)CCC(=O)O)CC1,i,i,1.7,i,i,i,.,.
COc1ccccc1NS(=O)(=O)c1ccc(C)c(C(=O)NC2CCN(Cc3ccccc3)CC2)c1,.,i,.,.,.,.,.,.
O=C(O)C1CCN(Cc2cccnc2)CC1,i,i,-0.03,i,i,i,.,.
Cc1ccc(S(=O)(=O)Nc2ccccc2C(N)=O)cc1,i,i,0.4,i,i,i,.,.
O=c1cc(-c2ccccc2Cl)oc2c(NS(=O)(=O)c3ccccc3C(F)(F)F)ccc(O)c12,i,i,2.1,i,i,i,.,.
COc1ccc2c(c1)sc(N)[n+]2Cc1cc(C)cc2cccnc12,9.6*,i,-4.5*,i,i,i,54*,-38*
COc1cc2c(cc1OC)C(c1cccs1)N(C(=S)NC(C)C)CC2 (configuration not stated),8.7*,i,-1.4,i,i,i,14*,i
COc1ccc(-c2cn(Cc3ccc4ccccc4c3)nn2)cc1,i,i,1.1,i,i,i,.,.
COCCN1Cc2cccc(C(=O)Nc3cccnc3)c2C1=O,6.5*,i,.,i,i,.,40*,-41*
Cc1cc[n+]2c3c(cccc13)CCC2,11*,i,-0.2,i,i,i,89*,-85*
CCN(CC)CCn1c(=N)n(CC(O)COc2ccccc2)c2ccccc21 (configuration not stated),7.3*,i,-2.6,i,i,i,21*,i
CC1CC2(CCCCC2)N2C(=O)C(=O)c3cccc1c32 (configuration not stated),i,i,-0.94,i,i,i,.,.
SMILES,CHT allo act,TMEM16A act,Kir21 block,ANO1 block,CHT inh,Rce1 inh,CHT activ conf,HEK293 MP dye
Cc1c(C(=O)N2CCOCC2)sc2nc(-c3ccccc3)cn12,i,i,-0.68,i,i,i,.,.
COc1ccc(NC(=O)Cn2c(=O)n(-c3ccc(OC)cc3OC)c(=O)c3c(C)c(C)sc32)cc1,i,i,0.62,i,i,i,.,.
Cc1cc(N2CCN(C)CC2)nc(N2CCOCC2)n1,8.4*,i,-0.5,i,i,i,45*,-91*
Cc1ccc(C(=O)c2cc([N+](=O)[O-])ccc2N2CCCCC2)cc1,i,i,1.7,i,i,i,31*,i
CC1CCN(c2nc(-c3ccncc3)nc3ccccc23)CC1,i,i,-0.68,i,i,i,.,.
O=C(COc1ccc([N+](=O)[O-])cc1)N(Cc1ccccc1)Cc1ccccc1,i,i,0.31,i,i,i,24*,i
Cn1ncc(C#N)c1/N=C/N(Cc1ccccc1)Cc1ccccc1,16*,i,0.37,i,i,i,46*,i
CN1/C(=C\C=[N+](C)c2ccccc2)C(C)(C)c2ccccc21,8.1*,i,-3.1,i,i,i,75*,-24*
COc1cccc(CNS(=O)(=O)c2c(C(=O)N3CCCCCC3)c(C)n(C)c2C)c1,i,i,0.72,i,i,i,.,.
Cc1c2ccccc2cc(Cc2ccccc2)[n+]1C,6.7*,i,0.74,i,i,i,68*,-76*
Cc1cc(C)n2nc(C(=O)Nc3nnc(C4CC4)s3)nc2n1,i,i,0.58,i,i,i,.,.
Cc1nn(-c2cc(N3CCCCC3)ccc2N)c(=O)c2ccccc12,i,i,1.1,i,i,i,.,.
CCOC(=O)c1nnn(-c2nonc2N)c1-c1cccc2ccccc12,i,i,-1.9,i,i,i,.,.
O=C(NCc1ccc2c(c1)OCO2)c1cc([N+](=O)[O-])ccc1N1CCCCC1,9.2*,i,0.1,i,i,i,51*,i
CC1CCCN(c2ccc([N+](=O)[O-])cc2C(=O)c2ccccc2)C1 (configuration not stated),7.6*,i,-2.6,i,i,i,27*,i
COCCn1nnnc1C(c1ccccn1)N1CCN(c2cc(Cl)ccc2C)CC1 (configuration not stated),7.9*,i,0.02,i,i,i,15*,i
c1ccc(-c2nnc(-c3ccccn3)nc2NC2CCCCC2)cc1,i,i,-0.64,i,i,i,-4,i
